This is an account of results in the antibiotic and cytotoxicity screens of Wong et al. (2023).

Screen size: about 39,000 compounds; about 3,300 (8.5%) were called active. The sample holds actives, similar compounds and a random draw of the others, so the mix is not that of the screen.

This experiment relates to HepG2. Description: cytotoxicity call (relative viability < 0.9). The note with it: 10 µM.
In the case of `Cc1noc(C)c1NC(=O)N(C)C[C@@H]1OCCCC[C@@H](C)Oc2ccc(NC(=O)Nc3ccc(F)cc3)cc2C(=O)N([C@H](C)CO)C[C@@H]1C`, the cytotoxicity call was “inactive”.

For `C[C@@H]1CN([C@@H](C)CO)C(=O)c2cccc(NC(=O)Nc3ccc(C(F)(F)F)cc3)c2O[C@H]1CN(C)Cc1ccc(C(F)(F)F)cc1`, the cytotoxicity call was “active”.

With `Cc1cc(C(=O)Nc2ccc3c(c2)C(=O)N(C)[C@@H]2CC[C@@H](CC(=O)NCC(F)(F)F)O[C@H]2CO3)no1`, the cytotoxicity call was “inactive”.

Consider `Cc1ccc(S(=O)(=O)Nc2ccc3c(c2)C(=O)N([C@H](C)CO)C[C@H](C)[C@H](CN(C)C(=O)CCC(F)(F)F)OCCCC[C@H](C)O3)cc1`, for which the cytotoxicity call was “inactive”.

Consider `C[C@@H]1CN([C@H](C)CO)C(=O)c2cc(NC(=O)Nc3ccccc3)ccc2O[C@@H](C)CCCCO[C@H]1CN(C)Cc1ccc2c(c1)OCO2`, for which the cytotoxicity call was “inactive”.

On to `C[C@H]1CCCCO[C@@H](CN(C)C(=O)NC2CCCCC2)[C@@H](C)CN([C@@H](C)CO)C(=O)c2cc(NC(=O)Nc3ccccc3)ccc2O1`, for which the cytotoxicity call was “inactive”.

`COC(=O)[C@@H](Cc1ccccc1)N[C@H](/C=C/C1CC1)[C@@H](O)CCn1cc(-c2cccc(/C=C/C(=O)NO)c2)nn1`: the cytotoxicity call is “inactive”.

`C[C@@H]1CN([C@H](C)CO)C(=O)c2cc(NC(=O)Cc3ccccc3)ccc2O[C@H]1CN(C)Cc1ccc(-c2ccccc2)cc1`: the cytotoxicity call is “active”.

On to `C[C@H]1CN([C@@H](C)CO)C(=O)c2cc(NS(=O)(=O)c3ccccc3)ccc2O[C@H]1CN(C)S(C)(=O)=O`, for which the cytotoxicity call is “inactive”.

`C[C@@H]1CN([C@@H](C)CO)C(=O)c2cc(NS(=O)(=O)c3cn(C)cn3)ccc2O[C@@H](C)CCCCO[C@@H]1CN(C)C(=O)CCCN(C)C`: the cytotoxicity call is “inactive”.

As for `NNC(=O)c1ccncc1.Nc1ccc(C(=O)O)c(O)c1`, the cytotoxicity call is “active”.

As for `CN(C)CC(=O)N[C@H]1CC[C@@H](CC(=O)NCCN2CCCCC2)O[C@@H]1CO`, the cytotoxicity call is “inactive”.

`C[C@@H]1CCCCO[C@@H](CN(C)S(=O)(=O)c2ccc(F)cc2)[C@H](C)CN([C@H](C)CO)C(=O)c2cc(NC(=O)Cc3ccccc3)ccc2O1`: the cytotoxicity call is “inactive”.

For the molecule `Cc1noc(C)c1NC(=O)N(C)C[C@@H]1Oc2c(NC(=O)C3CC3)cccc2C(=O)N([C@H](C)CO)C[C@@H]1C`, the cytotoxicity call is “inactive”.

Turning to `CN1CCN(C(=O)C[C@@H]2CC[C@@H]3[C@H](COC[C@@H](O)CN3C(=O)Nc3cc(Cl)cc(Cl)c3)O2)CC1`, the cytotoxicity call is “inactive”.

On to `Cc1noc(C)c1S(=O)(=O)N(C)C[C@H]1Oc2c(NS(=O)(=O)c3cn(C)cn3)cccc2C(=O)N([C@@H](C)CO)C[C@H]1C`, for which the cytotoxicity call is “inactive”.

As to `CC(C)NC(=O)[C@@]1(c2ccc([N+](=O)[O-])cc2)CC(=O)N(CC23CC4CC(CC(C4)C2)C3)[C@@H]1c1ccc(CO)cc1I`, the cytotoxicity call was “active”.

Regarding `C[C@H]1CCCCO[C@H](CN(C)Cc2ccc3c(c2)OCO3)[C@@H](C)CN([C@@H](C)CO)C(=O)c2cc(NC(=O)C3CCCCC3)ccc2O1`, the cytotoxicity call is “inactive”.

On to `Cn1cnc(S(=O)(=O)N[C@@H]2CC[C@H](CC(=O)Nc3ccccc3)O[C@H]2CO)c1`, for which the cytotoxicity call is “inactive”.

For the molecule `COc1cccc(S(=O)(=O)N(C)C[C@H]2Oc3ncc(C#CCC(C)C)cc3C(=O)N([C@@H](C)CO)C[C@@H]2C)c1`, the cytotoxicity call was “inactive”.

With `C[C@H]1CN([C@@H](C)CO)C(=O)c2cccc(NC(=O)Nc3cccc4ccccc34)c2O[C@@H]1CN(C)S(=O)(=O)c1ccc(F)cc1`, the cytotoxicity call was “active”.

For `CCN1CCN(c2ccc(Nc3cc(N(C)C(=O)Nc4c(Cl)c(OC)cc(OC)c4Cl)ncn3)cc2)CC1`, the cytotoxicity call was “active”.

Take `O=C(Cn1cnnn1)NC1C(=O)N2C(C(=O)O)=C(CSc3nncs3)CSC12` (stereo not given): the cytotoxicity call is “inactive”.

`C[C@@H]1CN([C@H](C)CO)C(=O)c2cccc(NS(C)(=O)=O)c2O[C@@H]1CN(C)S(=O)(=O)c1ccccc1`: the cytotoxicity call is “inactive”.

In the case of `Cc1cccc(C)c1OC[C@@H](C)N`, the cytotoxicity call was “inactive”.

With `CCNC(=O)[C@@H]1CCCN1C(=O)[C@H](CCCN=C(N)N)NC(=O)[C@H](CC(C)C)NC(=O)[C@@H](Cc1c[nH]c2ccccc12)NC(=O)[C@H](Cc1ccc(O)cc1)NC(=O)[C@H](CO)NC(=O)[C@H](Cc1c[nH]c2ccccc12)NC(=O)[C@H](Cc1c[nH]cn1)NC(=O)[C@@H]1CCC(=O)N1`, the cytotoxicity call was “inactive”.

Take `CC(C)NC(=O)N(C)C[C@@H]1Oc2c(NC(=O)C3CCOCC3)cccc2C(=O)N([C@H](C)CO)C[C@@H]1C`: the cytotoxicity call is “inactive”.

Turning to `C[C@@H]1CN([C@H](C)CO)C(=O)c2cc(NS(C)(=O)=O)ccc2O[C@@H]1CN(C)C(=O)Nc1ccc(F)cc1`, the cytotoxicity call is “inactive”.

Regarding `C[C@@H]1CN([C@@H](C)CO)C(=O)c2cc(C#CC3(O)CCCC3)cnc2O[C@@H]1CN(C)C(=O)Cc1cccnc1`, the cytotoxicity call was “inactive”.

On to `Cc1ccc(S(=O)(=O)Nc2ccc3c(c2)C(=O)N([C@H](C)CO)C[C@@H](C)[C@@H](CN(C)Cc2ccc(C(F)(F)F)cc2)O3)cc1`, for which the cytotoxicity call is “active”.

Regarding `C[C@H]1CCCCO[C@H](CN(C)C(=O)Nc2ccc(F)cc2)[C@@H](C)CN([C@@H](C)CO)C(=O)c2cc(NC(=O)C3CCCCC3)ccc2O1`, the cytotoxicity call was “inactive”.

As for `COc1ccc(NC(=O)N(C)C[C@H]2OCCCC[C@@H](C)Oc3ccc(NS(=O)(=O)c4ccccc4)cc3C(=O)N([C@@H](C)CO)C[C@H]2C)cc1`, the cytotoxicity call was “inactive”.

`COc1ccc(NC(=O)Nc2cccc3c2O[C@@H](CN(C)Cc2ccc(C(F)(F)F)cc2)[C@H](C)CN([C@@H](C)CO)C3=O)cc1`: the cytotoxicity call was “inactive”.

In the case of `Cc1ccc(S(=O)(=O)Nc2ccc3c(c2)C(=O)N([C@@H](C)CO)C[C@@H](C)[C@@H](CN(C)Cc2ccc(C(F)(F)F)cc2)OCCCC[C@@H](C)O3)cc1`, the cytotoxicity call is “active”.

As to `Cn1cnc(S(=O)(=O)N[C@@H]2CC[C@@H](CC(=O)Nc3ccccc3)O[C@H]2CO)c1`, the cytotoxicity call is “inactive”.

Regarding `COc1ccc(S(=O)(=O)N(C)C[C@H]2Oc3c(NC(=O)Nc4c(C)noc4C)cccc3C(=O)N([C@H](C)CO)C[C@@H]2C)cc1`, the cytotoxicity call was “inactive”.

Turning to `C[C@@H]1CCCCO[C@H](CN(C)C(=O)Nc2cccc3ccccc23)[C@H](C)CN([C@H](C)CO)C(=O)c2cc(NC(=O)C3CCCCC3)ccc2O1`, the cytotoxicity call is “active”.

For `C[C@@H]1CN([C@@H](C)CO)C(=O)c2cccc(NS(=O)(=O)c3cn(C)cn3)c2O[C@H]1CN(C)C(=O)Nc1ccc(F)cc1`, the cytotoxicity call was “inactive”.

Take `C[C@@H]1CN([C@@H](C)CO)C(=O)Cc2cc(NC(=O)Cn3cnnn3)ccc2O[C@H]1CN(C)S(=O)(=O)c1ccccc1`: the cytotoxicity call is “inactive”.

On to `C[C@H](CO)N1C[C@H](C)[C@H](CN(C)Cc2ccc(Cl)c(Cl)c2)Oc2ccc(NC(=O)Nc3ccc4c(c3)OCO4)cc2CC1=O`, for which the cytotoxicity call is “active”.

Regarding `C[C@@H]1CN([C@H](C)CO)C(=O)Cc2cc(NC(=O)CCN3CCOCC3)ccc2O[C@@H]1CN(C)CC1CC1`, the cytotoxicity call is “inactive”.

`C[C@H]1CN([C@@H](C)CO)C(=O)Cc2cc(NC(=O)Nc3ccc(C(F)(F)F)cc3)ccc2O[C@H]1CN(C)Cc1ccc(C(=O)Nc2ccccc2N)cc1`: the cytotoxicity call is “active”.

As to `COc1ccccc1NC(=O)N(C)C[C@H]1Oc2ncc(Br)cc2C(=O)N([C@H](C)CO)C[C@H]1C`, the cytotoxicity call is “inactive”.

`C[C@@H]1CCCCO[C@@H](CN(C)C(=O)Nc2ccc3c(c2)OCO3)[C@@H](C)CN([C@H](C)CO)C(=O)c2cc(NC(=O)Nc3cccc4ccccc34)ccc2O1`: the cytotoxicity call was “inactive”.

As for `COc1ccc(CN(C)C[C@H]2OCCCC[C@@H](C)Oc3ccc(NC(=O)C4CCCCC4)cc3C(=O)N([C@@H](C)CO)C[C@H]2C)cc1`, the cytotoxicity call was “inactive”.

Consider `CC(C)CC#Cc1ccc2c(c1)O[C@@H](CN(C)C(=O)Cc1ccccn1)[C@@H](C)CN([C@@H](C)CO)S2(=O)=O`, for which the cytotoxicity call is “inactive”.
